This note sets out measurements from PubChem BioAssay (NCATS).

Each structure is given as a SMILES string. Records with an inconclusive call do not appear. The source made the active and inactive calls. The call rests on the fitted dose curve; in most records, active means well fitted curve in the direction sought with a large enough effect; inconclusive means small, poorly fitted or top-dose-only effect, or another doubt; inactive means no such curve, though single readings can be large; an effect the other way counts as inactive or inconclusive.

The first experiment in a line: qHTS of Nrf2 Activators: LOPAC Validation (AID 624149). Further: 0% is about no effect. The conditions noted are these: Nrf2/ARE reporter cell assay; series mostly up to 46.1 µM; activation: at the top concentration. The essentials:
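ARE reporter activation measured in AREc32 firefly luciferase cells after 24 hr compound exposure; Steady-Glo luminescence.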
Regarding `CC(C)(Sc1ccc(CCN(CCCCC2CCCCC2)C(=O)NC2CCCCC2)cc1)C(=O)O`, the “activation” value was 6.43% (inactive).
Same read-out and setting: next, `CC(C)C[C@H](NC(=O)[C@@H](O)[C@H](N)Cc1ccccc1)C(=O)O`: -0.867% (inactive); `Nc1nc2c(ncn2COCCO)c(=O)[nH]1`: -2.21% (inactive).
Same read-out and setting: for `C1COC(NC(C2CC2)C2CC2)=N1` the value was 7% (inactive).
The same measure, in the same setting: for `Cc1cccc(-c2[nH]c(C(C)(C)C)nc2-c2ccc3nccnc3c2)n1` the value was 0.687% (inactive).
Regarding `CCC(C)N(C)C(=O)c1cc2ccccc2c(-c2ccccc2Cl)n1` (configuration not stated), the “activation” value is -1.89% (inactive).
Still for that read-out and setting: for `Cc1oncc1C(=O)Nc1ccc(C(F)(F)F)cc1` the value was -0.786% (inactive); for `CCN(CC)CCCC(C)Nc1ccnc2cc(Cl)ccc12` (configuration not stated), -1.75% (inactive).
For the molecule `CCn1cc(C(=O)O)c(=O)c2cc(F)c(N3CCNC(C)C3)c(F)c21` (configuration not stated), the “activation” value was 0.946% (inactive).
Consider `CCOC(=O)C1=C[C@]2(CC)CCCN3CCc4c(n1c1ccccc41)[C@@H]32`, for which the “activation” value is -1.22% (inactive).
In the case of `CCOC(=O)N1CCC(=C2c3ccc(Cl)cc3CCc3cccnc32)CC1`, the “activation” value is -2.26% (inactive).
Regarding `OC(CCN1CCCCC1)(c1ccccc1)C1CC2C=CC1C2` (configuration not stated), the “activation” value is -2.22% (inactive).
As to `O=c1n(CCCN2CCN(c3cccc(Cl)c3)CC2)nc2ccccn12`, the “activation” value is 0.864% (inactive).
Consider `Nc1nc2ccc(OC(F)(F)F)cc2s1`, for which the “activation” value was -2.28% (inactive).
Take `O=C(O)COCCN1CCN(C(c2ccccc2)c2ccc(Cl)cc2)CC1` (configuration not stated): the “activation” value is -1.98% (inactive).
For the molecule `Cc1cc2c(C(C)C)c(O)c(O)c(C=O)c2c(O)c1-c1c(C)cc2c(C(C)C)c(O)c(O)c(C=O)c2c1O`, the “activation” value was -2.48% (inactive).
Same read-out and setting: next, `OC(CN1CCC(Cc2ccc(F)cc2)CC1)c1ccc(Cl)cc1` (configuration not stated): -1.34% (inactive).
In the case of `c1ccc([C@H]2CN3CCSC3=N2)cc1`, the “activation” value was -1.99% (inactive).
With `Cc1cnc(NC(=O)C2=C(O)c3ccccc3S(=O)(=O)N2C)s1`, the “activation” value was -1.46% (inactive).
Consider `NCCCC(N)(C(=O)O)C(F)F` (configuration not stated), for which the “activation” value was 1.13% (inactive).
Regarding `NNCCc1ccccc1`, the “activation” value was -0.88% (inactive).
The same measure, in the same setting: next, `Cc1ccc(N(CC2=NCCN2)c2cccc(O)c2)cc1`: -1.86% (inactive).

Another experiment is described as follows: HTS Assay for Allosteric Antagonists of the Human D2 Dopamine Receptor: Hit Validation in HTRF (AID 624455).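 Further: stable D1 dopamine receptor cell line scored for blocking the D1 response; on the % scale 0 is the no-effect control and ±100 the full control effect.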 The conditions noted are these: Cells stably expressing D1 dopamine receptor, inhibition mode; series mostly up to 46.1 µM; activity, negative = inhibition: at the top concentration. The procedure, abridged: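 Signal from an HTRF read-out in D1-expressing stable cells gave hit activity as inhibition of the D1 response.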
With `CC(C)(Sc1ccc(CCN(CCCCC2CCCCC2)C(=O)NC2CCCCC2)cc1)C(=O)O`, the “activity, negative = inhibition” value was -1.4% (inactive).
Same read-out and setting: for `CC(C)C[C@H](NC(=O)[C@@H](O)[C@H](N)Cc1ccccc1)C(=O)O` the value was -80.5% (inactive); for `Nc1nc2c(ncn2COCCO)c(=O)[nH]1`, 1.42% (inactive).
Still for that read-out and setting: next, `C1COC(NC(C2CC2)C2CC2)=N1`: -2.68% (inactive).
On to `Cc1cccc(-c2[nH]c(C(C)(C)C)nc2-c2ccc3nccnc3c2)n1`, for which the “activity, negative = inhibition” value was -1.99% (inactive).
`CCC(C)N(C)C(=O)c1cc2ccccc2c(-c2ccccc2Cl)n1` (configuration not stated): the “activity, negative = inhibition” value is 5.17% (inactive).
Take `Cc1oncc1C(=O)Nc1ccc(C(F)(F)F)cc1`: the “activity, negative = inhibition” value was 6.35% (inactive).
Consider `CCN(CC)CCCC(C)Nc1ccnc2cc(Cl)ccc12` (configuration not stated), for which the “activity, negative = inhibition” value is 10.8% (inactive).
Still for that read-out and setting: next, `CCn1cc(C(=O)O)c(=O)c2cc(F)c(N3CCNC(C)C3)c(F)c21` (configuration not stated): 1.27% (inactive).
Still for that read-out and setting: next, `CCOC(=O)C1=C[C@]2(CC)CCCN3CCc4c(n1c1ccccc41)[C@@H]32`: 6.91% (inactive); `CCOC(=O)N1CCC(=C2c3ccc(Cl)cc3CCc3cccnc32)CC1`: 6.23% (inactive).
Consider `OC(CCN1CCCCC1)(c1ccccc1)C1CC2C=CC1C2` (configuration not stated), for which the “activity, negative = inhibition” value is -3.28% (inactive).
For the molecule `O=c1n(CCCN2CCN(c3cccc(Cl)c3)CC2)nc2ccccn12`, the “activity, negative = inhibition” value is 7.88% (inactive).
Take `Nc1nc2ccc(OC(F)(F)F)cc2s1`: the “activity, negative = inhibition” value is -20.1% (inactive).
Take `Cc1cc2c(C(C)C)c(O)c(O)c(C=O)c2c(O)c1-c1c(C)cc2c(C(C)C)c(O)c(O)c(C=O)c2c1O`: the “activity, negative = inhibition” value was 2.97% (inactive).
Same read-out and setting: next, `OC(CN1CCC(Cc2ccc(F)cc2)CC1)c1ccc(Cl)cc1` (configuration not stated): 6.72% (inactive).
Consider `Cc1cnc(NC(=O)C2=C(O)c3ccccc3S(=O)(=O)N2C)s1`, for which the “activity, negative = inhibition” value was -1.69% (inactive).
On the same count and under the same terms, next, `NCCCC(N)(C(=O)O)C(F)F` (configuration not stated): -3.5% (inactive); `NNCCc1ccccc1`: 3.21% (inactive); `Cc1ccc(N(CC2=NCCN2)c2cccc(O)c2)cc1`: -3.07% (inactive).

A further experiment in a line: Cytotoxicity counterscreen for NFkB agonists and antagonists (AID 624476).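 Further: cells exposed to compound for 48 hours.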 Further: potency means the concentration at half of the fitted maximal effect. On activity change, negative = cytotoxicity: on the % scale 0 is the no-effect control and ±100 the full control effect. The conditions noted are these: NFkB reporter cell line viability counterscreen; series mostly up to 46.1 µM; activity change, negative = cytotoxicity: at the top concentration.
Regarding `CC(C)(Sc1ccc(CCN(CCCCC2CCCCC2)C(=O)NC2CCCCC2)cc1)C(=O)O`, the Potency was 23.5 µM (active).
In the case of `CC(C)C[C@H](NC(=O)[C@@H](O)[C@H](N)Cc1ccccc1)C(=O)O`, the “activity change, negative = cytotoxicity” value was -14% (inactive).
For `Cc1cccc(-c2[nH]c(C(C)(C)C)nc2-c2ccc3nccnc3c2)n1`, the “activity change, negative = cytotoxicity” value is 9% (inactive).
As for `CCC(C)N(C)C(=O)c1cc2ccccc2c(-c2ccccc2Cl)n1` (configuration not stated), the “activity change, negative = cytotoxicity” value was -5.87% (inactive).
Regarding `Cc1oncc1C(=O)Nc1ccc(C(F)(F)F)cc1`, the “activity change, negative = cytotoxicity” value was -5.61% (inactive).
As for `CCCc1nn(C)c2c(=O)[nH]c(-c3cc(S(=O)(=O)N4CCN(C)CC4)ccc3OCC)nc12`, the “activity change, negative = cytotoxicity” value was -0.396% (inactive).
`CCCc1nc2c(C)cc(-c3nc4ccccc4n3C)cc2n1Cc1ccc(-c2ccccc2C(=O)O)cc1`: the “activity change, negative = cytotoxicity” value is -14.8% (inactive).
Same read-out and setting: next, `Cn1cnc2c(F)c(Nc3ccc(Br)cc3Cl)c(C(=O)NOCCO)cc21`: -7.02% (inactive); `Nc1nc2ccc(OC(F)(F)F)cc2s1`: -16.8% (inactive).
Turning to `CCc1ccc(CCOc2ccc(CC3SC(=O)NC3=O)cc2)nc1` (configuration not stated), the “activity change, negative = cytotoxicity” value was -7.68% (inactive).
The same measure, in the same setting: for `Clc1ccc(Nc2nnc(Cc3ccncc3)c3ccccc23)cc1` the value was -45.4% (inactive); for `CNC(=O)c1ccccc1Sc1ccc2c(/C=C/c3ccccn3)n[nH]c2c1`, -4.1% (inactive).
As to `OC(CN1CCC(Cc2ccc(F)cc2)CC1)c1ccc(Cl)cc1` (configuration not stated), the “activity change, negative = cytotoxicity” value is -11.1% (inactive).
The same measure, in the same setting: next, `Nc1nc2[nH]cc(CCc3ccc(C(=O)N[C@@H](CCC(=O)O)C(=O)O)cc3)c2c(=O)[nH]1`: -16.3% (inactive); `CCOC(=O)C1=C[C@@]2(CC)CCCN3CCc4c(n1c1ccccc41)[C@H]32`: 0.513% [at 29.8 µM] (inactive).
